# nsP2pro inh: blocks chikungunya virus nsP2 protease peptide cleavage; hit rate 1.1% among 31,000; Q8JUX6; FRET peptide cleavage, nsP2pro, fluorescence 1 h; AID 1964107; Potency, µM (series often up to 24.9 µM), inactives show at the top dose activity change, negative = inhibition, most hits filed as inhibitors; note: nearly all actives have a fitted effect of over 60% in size
#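 Recombinant nsP2pro (150 nM) was preincubated with compound 15 min at room temperature in 10 mM Tris-HCl pH 8.0, 0.01% Tween 20. Peptide 2 FRET substrate (2.5 uM) was then added and fluorescence read after 1 h. Seven-point series, up to 25 uM.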
# CHIKV nsP2 cell: secondary cell-based test for CHIKV nsP2 protease inhibitors. shares compounds with nsP2pro inh. cell-based CHIKV nsP2 protease reporter assay. Potency, µM (series often up to 51.1 µM), inactives show top-dose activity change, negative = inhibition, most hits filed as inhibitors. hit rate 10% among 450; note: nearly all actives have a fitted effect of over 70% in size
# Target sequence (Q8JUX6 220-798 limits assumed): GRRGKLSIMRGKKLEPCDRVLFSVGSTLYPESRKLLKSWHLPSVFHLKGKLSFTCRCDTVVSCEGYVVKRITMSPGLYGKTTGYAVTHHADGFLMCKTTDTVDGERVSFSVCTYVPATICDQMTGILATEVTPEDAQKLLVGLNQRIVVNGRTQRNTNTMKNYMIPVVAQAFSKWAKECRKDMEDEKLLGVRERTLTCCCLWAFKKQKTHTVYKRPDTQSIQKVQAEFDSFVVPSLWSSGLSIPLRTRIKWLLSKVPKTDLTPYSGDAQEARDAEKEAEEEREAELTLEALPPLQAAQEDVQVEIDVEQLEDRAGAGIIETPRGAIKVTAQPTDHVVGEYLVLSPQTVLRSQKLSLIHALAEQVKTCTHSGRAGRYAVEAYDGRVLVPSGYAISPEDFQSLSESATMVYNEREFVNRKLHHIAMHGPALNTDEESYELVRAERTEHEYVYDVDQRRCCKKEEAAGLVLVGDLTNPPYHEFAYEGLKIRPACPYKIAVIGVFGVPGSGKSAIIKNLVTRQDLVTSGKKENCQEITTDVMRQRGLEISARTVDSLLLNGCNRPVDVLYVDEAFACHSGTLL
# CHIKV NSP2 FL: full-length CHIKV NSP2 protease inhibition, selectivity; shares compounds with nsP2pro inh; Full-length CHIKV NSP2 protease enzymatic counterscreen; Potency, µM (doses to about 50.7 µM), inactives show at the top dose activity change, negative = inhibition, usual class: inhibitors; hit rate 39% among 410; AID 1964101; note: nearly all actives have a fitted effect of over 65% in size
# Furin counter: inhibits human furin in a CHIKV nsP2 protease selectivity counterscreen | shares compounds with nsP2pro inh | Recombinant human furin enzymatic counterscreen, fluorogenic substrate | Potency, µM (doses to about 50.6 µM), inactives show at the highest dose activity change, negative = inhibition, hits mostly inhibitors | hit rate 6% among 410 | AID 1964102
# nsP2 NS23 pep: selectivity test for CHIKV nsP2 protease inhibitors: endogenous NS2/3 peptide; Potency, µM (highest dose often 51 µM), for inactives: top-dose activity change, negative = inhibition, actives largely listed as inhibitors; hit rate 34% among 410; shares compounds with nsP2pro inh; Purified CHIKV nsP2 protease, endogenous NS2/3 peptide cleavage; AID 1964103; note: nearly all actives have a fitted effect of over 55% in size
# Papain counter: papain protease inhibition, counterscreen for nsP2pro inhibitors; shares compounds with nsP2pro inh; purified papain protease activity, enzymatic inhibition; Potency, µM (series often up to 51 µM), for inactives: at the top dose activity change, negative = inhibition, hits mostly inhibitors; hit rate 5% among 410; AID 1964104
# nsP2pro confirm: confirmation of CHIKV nsP2 protease inhibitors | Potency, µM (titrated, usually from 25.5 µM), without a hit: at the highest dose activity change, negative = inhibition, hits mostly inhibitors | shares compounds with nsP2pro inh | hit rate 43% among 410 | CHIKV nsP2 protease enzymatic activity, qHTS; note: nearly all actives have a fitted effect of over 75% in size
# HCV NS3 4A cs: inhibits HCV NS3/4A protease in an nsP2pro selectivity counterscreen; shares compounds with nsP2pro inh; HCV NS3/4A protease biochemical counterscreen; Potency, µM (titrated, usually from 50.9 µM), actives largely listed as inhibitors; hit rate 20% among 410; note: nearly all actives have a fitted effect of over 55% in size
# * = called active by the depositor; i = inactive; ? = inconclusive; ! = not active in a repeat; [ ] = dose if it differs, or a comment. Only a selection was taken, and hits are over-represented in it overall. Calls come from the whole dose curve. % is set by controls: 0 for no effect and ±100 for the full control effect; potency is the fitted concentration of half-maximal effect.
SMILES,nsP2pro inh,others
NCCc1c[nH]c2ccccc12,-22.1%,
Cc1ccc(S(=O)(=O)O)cc1,7.3%,
O=C(NC1CCCc2c1cnn2-c1ccc(F)cc1F)c1ccccn1 (stereo not drawn),7.94µM*!,CHIKV nsP2 cell=9.1%;CHIKV NSP2 FL=-2.3%;Furin counter=-1.0%;nsP2 NS23 pep=14.5%;Papain counter=-5.0%;nsP2pro confirm=11.8%;HCV NS3 4A cs=i
Cc1c(P(=S)(c2ccccc2)c2ccccc2)c2ccccc2n1Cc1ccccc1,i,
O=C(O)c1cc(O)c2cccc(O)c2c1O[C@@H]1O[C@H](CO)[C@@H](O)[C@H](O)[C@H]1O,15.1%,
O=C(Nc1cnc(N2CCN(c3ccccc3)CC2)c(C(=O)O)c1)c1cccs1,2.51µM*,CHIKV nsP2 cell=-0.5%;CHIKV NSP2 FL=2.06µM*;Furin counter=?;nsP2 NS23 pep=6.51µM*;Papain counter=-12.3%;nsP2pro confirm=5.65µM*;HCV NS3 4A cs=2.91µM*
O=C1Nc2ccccc2/C1=C\c1cc(F)c(O)c(F)c1,i,
C[C@@H]1CN(Cc2cc(C(N)=O)oc2C(C)(C)C)CC[C@@]1(O)C1CCC1,-2.7%,
CCCSS/C(CCO)=C(\C)N(C=O)Cc1cnc(C)nc1N,8.81µM*,CHIKV nsP2 cell=-20.6%;CHIKV NSP2 FL=16.3µM*;Furin counter=-0.6%;nsP2 NS23 pep=?;Papain counter=-5.8%;nsP2pro confirm=7.98µM*;HCV NS3 4A cs=i
C=C1C(=O)OC2/C=C(\CO)CC/C=C(\C=O)C(O)C(OC(=O)C(C)CC)C12 (stereo not drawn),-6.0%,
CCCSc1oc(-c2cccs2)nc1S(=O)(=O)c1ccc(C)cc1,-23.3%,
Cc1cccc(C(=O)Nc2ccc3oc(-c4cccc5c(Br)cccc45)nc3c2)c1,-21.3%,
CC(=O)OC1CC(O)C2(C)C(CC(OC(C)=O)C3(C)C2CCC2(C)C(c4ccoc4)C(=O)C4OC423)C1(C)C (stereo not drawn),?,CHIKV nsP2 cell=11.7%[17.6 µM];CHIKV NSP2 FL=-18.0%[17.3 µM];Furin counter=-9.3%[17.3 µM];nsP2 NS23 pep=-8.8%[17.2 µM];Papain counter=-12.5%[17.2 µM];nsP2pro confirm=-27.9%[8.62 µM];HCV NS3 4A cs=i
Cc1nc(NCC2(c3ccccc3)CCOCC2)cc(C2CC(O)C2)n1 (stereo not drawn),2.0%,
CC#CC(=O)N1CCCC(C(=O)Nc2ccc(-c3cccc(OC)c3)cc2)C1 (stereo not drawn),i,
COc1ccc(-c2cc(C(=O)NCc3c(C)cc(C)[nH]c3=O)c3c(c2)N(C)CCO3)cn1,i,
O=C(Nc1ccccc1)N[C@H]1CO[C@H]2[C@@H]1OC[C@@H]2Nc1nccc(-c2cccs2)n1,50.0%[39.2 µM],
C[n+]1c2cc(N)ccc2cc2ccc(N)cc21 (tested in a mixture with another compound),?,CHIKV nsP2 cell=?;CHIKV NSP2 FL=-4.5%;Furin counter=?;nsP2 NS23 pep=?;Papain counter=?;nsP2pro confirm=47.1%;HCV NS3 4A cs=i
COC(=O)N[C@H](C(=O)N1CC2(CC2)C[C@H]1c1ncc(-c2ccc3c(c2)C(F)(F)c2cc(-c4ccc5nc([C@@H]6[C@H]7CC[C@H](C7)N6C(=O)[C@@H](NC(=O)OC)C(C)C)[nH]c5c4)ccc2-3)[nH]1)C(C)C,4.0%,
C[C@@H](O)[C@H]1C(=O)N2C(C(=O)O)=C(S[C@@H]3CN[C@H](C(=O)Nc4cccc(C(=O)O)c4)C3)[C@H](C)[C@H]12,108.5%,
Cc1ccc(S(=O)(=O)Nc2cnccc2C(=O)Nc2nc(-c3cc4ccccc4o3)cs2)cc1,-7.0%,
CCN1CCN(c2ncc3c(n2)CCN(Cc2ccc(OC(C)C)cc2)C3)CC1,-11.6%,
Cc1cc(C)nc(NC(=S)N2CCN(c3cc(C(F)(F)F)nc(C)n3)CC2)c1,3.0%,
CN(C)C1C(=O)C(C(N)=O)=C(O)C2(O)C(=O)C3=C(O)c4c(O)ccc(Cl)c4C(C)(O)C3CC12 (stereo not drawn),-2.7%,
C=C1C(=O)O[C@@H]2C(OC(=O)/C(C)=C\C)/C(C)=C\C(=O)/C=C(\C)C[C@H](O)[C@@H]12 (stereo partly drawn),?,CHIKV nsP2 cell=?;CHIKV NSP2 FL=-11.2%[33.5 µM];Furin counter=-6.2%[33.5 µM];nsP2 NS23 pep=?;Papain counter=-11.9%[33.5 µM];nsP2pro confirm=-23.4%[16.7 µM];HCV NS3 4A cs=?

# Screening results: PubChem, National Center for Advancing Translational Sciences (NCATS)
